The test system of one experiment is TLK2. The conditions noted are these: concentration: 1 μM, replicates: in singlicate, n = 1.
The next experiment deals with TNIK. The conditions noted are these: concentration: 1 μM, replicates: in singlicate, n = 1.
For the next experiment, the system named is TNK1. The conditions noted are these: concentration: 1 μM, replicates: in singlicate; n = 1.
The subject of another experiment is TNK2. The conditions noted are these: concentration: 1 μM, replicates: in singlicate, n = 1.
Another experiment concerns TNNI3K. The following applies: concentration: 1 μM, replicates: in singlicate, n = 1.
Another experiment has as its system T1, TRKA.
T1 construct: gene NTRK1
The following applies: concentration: 1 μM, replicates: in singlicate, n = 1.

The next experiment deals with TRKB. The following applies: concentration: 1 μM, replicates: in singlicate, n = 1.
A further experiment concerns T2, TRKC.
T2 construct: gene NTRK3
The conditions noted are these: concentration: 1 μM, replicates: in singlicate, n = 1.

The test system of the next experiment is TRPM6. The following applies: concentration: 1 μM, replicates: in singlicate; n = 1.
A further experiment deals with TSSK1B. The conditions noted are these: concentration: 1 μM, replicates: in singlicate, n = 1.

Experimental findings from paper PMC5540273 (PLoS ONE, 2017) are described below.

Molecules are shown by their SMILES. Values joined by “and” are separate entries in the source; they are usually repeats but may differ in a detail not shown here. Equal values may be shown once. Read-outs that look alike come from different tables or passages of the source.
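Note: KINOMEscan kinase panel screen.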

Turning to `Nc1nccc(-c2c(-c3ccc(F)cc3)ncn2C2CCN(CC(F)(F)F)CC2)n1` [SB-236560], the “%Inh” value in the experiment with TLK2 amounted to 0%; in the experiment with TNIK it was 6%; in the experiment with TNK1, 0%; in the experiment on TNK2 it was 10%; in the experiment on TNNI3K, 0%; with TRKA, 70%. Also, the “%Inh” value worked out at 35% with TRKB, 18% in the experiment on TRKC, 0% with TRPM6 and 0% in the experiment on TSSK1B.

In the case of `NS(=O)(=O)c1cccc(-c2ccc3nccc(-c4cccc(S(N)(=O)=O)c4)c3c2)c1` [GW867253], the “%Inh” value in the experiment on TLK2 amounted to 15%; with TNIK it was 16%; with TNK1, 0%; in the experiment on TNK2, 0%; in the experiment on TNNI3K, 0%; in the experiment with TRKA, 0%. Besides, the “%Inh” value with TRKB, in the experiment with TRKC, in the experiment with TRPM6 and in the experiment with TSSK1B was 0% in each case.

For `COc1ccc(COc2cc(-n3cnc4ccccc43)sc2C(N)=O)cc1` [GSK1024304], the “%Inh” value in the experiment with TLK2 came to 0%; with TNIK it was 51%; in the experiment on TNK1 it was 8%; in the experiment on TNK2, 3%; in the experiment with TNNI3K it was 0%; in the experiment with TRKA, 0%. Further, the “%Inh” value is recorded as 0% in the experiment with TRKB, 19% in the experiment on TRKC, 4% in the experiment with TRPM6 and 0% in the experiment on TSSK1B.

Turning to `Cc1ccc(NC(=O)c2ccnc(N3CCN(C)CC3)c2)cc1-c1ccc(C(=O)NCC2CC2)cc1` [GW775604], the “%Inh” value was determined as 0% in the experiment on TLK2; 0% with TNIK; 34% in the experiment with TNK1; 0% with TNK2; 0% with TNNI3K; 0% in the experiment on TRKA. Further, the “%Inh” value in the experiment with TRKB, with TRKC, in the experiment with TRPM6 and in the experiment with TSSK1B was 0% throughout.

Take `O=C(c1ccc(-c2cc(-c3c[nH]nc3-c3ccccn3)ccn2)cc1)N1CCOCC1` [GW812171]: the “%Inh” value in the experiment with TLK2 is listed as 13%; in the experiment on TNIK it was 30%; in the experiment with TNK1, 0%; with TNK2, 0%; with TNNI3K, 0%; in the experiment with TRKA, 0%. Further, the “%Inh” value in the experiment on TRKB worked out at 0%; with TRKC, 0%; in the experiment with TRPM6, 17%; in the experiment with TSSK1B, 0%.

As for `CCc1ccnc(/C=C/c2n[nH]c3cc(Sc4ccccc4C(=O)NC)ccc23)c1`, the “%Inh” value in the experiment on TLK2 was 0%; in the experiment on TNIK, 5%; in the experiment on TNK1 it was 48%; with TNK2, 0%; with TNNI3K it was 5%; in the experiment with TRKA, 56%. Besides, the “%Inh” value was 0% with TRKB, 0% with TRKC, 4% with TRPM6 and 0% with TSSK1B.

Regarding `NS(=O)(=O)c1cccc(-c2ccc3ncc(N4CCOCC4)nc3c2)c1` [GSK1535721], the “%Inh” value in the experiment on TLK2 is listed as 8%; in the experiment on TNIK, 34%; in the experiment on TNK1, 0%; in the experiment on TNK2 it was 2%; in the experiment with TNNI3K, 14%; in the experiment with TRKA, 37%. Also, the “%Inh” value with TRKB worked out at 0%; in the experiment with TRKC, 5%; in the experiment with TRPM6, 0%; in the experiment with TSSK1B, 0%.

On to `COc1ccc(S(=O)(=O)NC2CCN(c3cc(C)nc(Nc4cccc(C#N)c4)n3)CC2)cc1.O=C(O)C(F)(F)F` [GSK1653539], for which the “%Inh” value is on record as 0% with TLK2; 0% with TNIK; 0% in the experiment on TNK1; 8% in the experiment on TNK2; 0% in the experiment on TNNI3K; 7% in the experiment on TRKA. The “%Inh” value with TRKB, in the experiment with TRKC, with TRPM6 and in the experiment with TSSK1B was 0% each time.

For the compound `COc1ccc(Nc2nccc(N3CCC(NC(=O)Nc4cc(C)ccc4C)C3)n2)cc1` (centres unmarked) [GSK1379741], the “%Inh” value is 0% with TLK2; 0% in the experiment on TNIK; 0% in the experiment with TNK1; 9% with TNK2; 0% in the experiment on TNNI3K; 0% in the experiment on TRKA. Besides, the “%Inh” value was determined as 0% in the experiment with TRKB, 22% in the experiment with TRKC, 32% with TRPM6 and 13% in the experiment on TSSK1B.

Consider `O=C(NCCCN1CCOCC1)c1cccc(Nc2nccc(Nc3ccc(Oc4ccccc4)cc3)n2)c1` [GW663929], for which the “%Inh” value with TLK2 worked out at 21%; in the experiment on TNIK it was 3%; in the experiment with TNK1 it was 66%; with TNK2 it was 19%; in the experiment with TNNI3K, 74%; in the experiment with TRKA it was 8%. In addition, the “%Inh” value was found to be 0% with TRKB, 0% in the experiment on TRKC, 52% in the experiment on TRPM6 and 0% with TSSK1B.

Turning to `Fc1ccc(-c2nn3c(OCC(F)(F)F)cccc3c2-c2ccncc2)cc1` [GW514784], the “%Inh” value is listed as 0% in the experiment with TLK2; 29% in the experiment on TNIK; 0% in the experiment on TNK1; 18% with TNK2; 0% with TNNI3K; 15% in the experiment with TRKA. Moreover, the “%Inh” value in the experiment on TRKB was found to be 37%; in the experiment on TRKC it was 25%; in the experiment with TRPM6, 0%; with TSSK1B it was 0%.

Consider `COC(=O)Nc1nc2cc(Oc3ccc(NC(=O)Nc4cc(F)ccc4F)cc3)ccc2[nH]1.Cl` [GW701424], for which the “%Inh” value turned out to be 3% in the experiment with TLK2; 0% in the experiment with TNIK; 0% in the experiment with TNK1; 11% in the experiment on TNK2; 81% in the experiment on TNNI3K; 5% in the experiment with TRKA. Also, the “%Inh” value in the experiment on TRKB was determined as 68%; in the experiment on TRKC, 76%; with TRPM6, 0%; in the experiment on TSSK1B, 0%.

In the case of `CN1c2ccc(CNc3ccc(F)cc3)cc2-c2c(cnn2C)S1(=O)=O`, the “%Inh” value in the experiment on TLK2 turned out to be 0%; in the experiment with TNIK, 9%; with TNK1, 12%; with TNK2 it was 0%; with TNNI3K, 0%; with TRKA it was 0%. In addition, the “%Inh” value in the experiment with TRKB, with TRKC, with TRPM6 and in the experiment on TSSK1B was 0% in each case.

For the compound `CSc1ccc(-c2cc3ncnc(SCC(=O)O)c3s2)cc1`, the “%Inh” value is 0% in the experiment with TLK2; 3% with TNIK; 57% in the experiment on TNK1; 14% in the experiment on TNK2; 0% with TNNI3K; 0% in the experiment on TRKA. The “%Inh” value in the experiment on TRKB, with TRKC, in the experiment with TRPM6 and in the experiment with TSSK1B was 0% each time.

In the case of `CC(C)(C)n1cnc2c(N)ncnc21` [SKF-97359], the “%Inh” value in the experiment on TLK2 is 2%; in the experiment with TNIK it was 0%; in the experiment on TNK1, 16%; with TNK2, 40%; with TNNI3K, 0%; in the experiment on TRKA, 74%. For the same compound, the “%Inh” value in the experiment with TRKB was found to be 47%; in the experiment with TRKC, 18%; in the experiment on TRPM6, 3%; with TSSK1B it was 0%.

On to `NCCNS(=O)(=O)c1ccc(-c2ccnc3[nH]ccc23)cc1` [GSK977617], for which the “%Inh” value with TLK2 (1 µM) is 37% and 34%; with TNIK (1 µM), 61% and 55%; in the experiment with TNK1 it was 0%; with TNK2 (1 µM), 4% and 6%; with TNNI3K (1 µM), 13% and 5%; in the experiment with TRKA (1 µM), 100% and 97.9%. Further, the “%Inh” value in the experiment with TRKB (1 µM) is 89% and 82%; in the experiment on TRKC (1 µM), 80% and 63%; in the experiment on TRPM6, 0%; in the experiment on TSSK1B (1 µM) it was 56% and 46%.

In the case of `Cc1nnc(-c2ccc3ncc(-c4ccc(S(C)=O)cc4)n3c2)o1` (centres unmarked), the “%Inh” value with TLK2 stood at 0%; with TNIK, 0%; in the experiment with TNK1, 0%; in the experiment on TNK2 it was 0%; in the experiment on TNNI3K, 1%; with TRKA, 0%. For the same compound, the “%Inh” value with TRKB was determined as 0%; in the experiment with TRKC it was 36%; with TRPM6 it was 6%; in the experiment with TSSK1B, 0%.
